Experimental data as given in PubChem BioAssay (Tox21).
Records with an inconclusive call do not appear. Activity calls are given as the source filed them. Unless noted, the call rests on the fitted dose curve; in most records, active means well fitted cell-killing curve with a large enough effect in the repeat runs; inconclusive means weak or mixed curves, or effect the other way; inactive means no such curve, though single readings can be large or run the other way.

Test: qHTS assay for small molecule agonists of the antioxidant response element (ARE) signaling pathway - cell viability counter screen (AID 743203; calls by dose curve; further: nearly all actives have a fitted effect of over 55% in size)
Conditions: ARE-bla HepG2 viability, CellTiter-Glo luminescence, 16 h; series mostly up to 73.3 µM
Procedure, shortened: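 Seeded at 2,000 cells/well, ARE-bla HepG2 cells were incubated 5 hrs before compound addition. After 16 hrs of treatment at 37C with 5% CO2, CellTiter-Glo reagent was added and luminescence read 30 min later.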
On the % scale 0 is the no-effect control and ±100 the full control effect.

Compound | outcome | viability change, negative = cytotoxic
O=C(O)c1ccccc1C(=O)Nc1ccc(S(=O)(=O)Nc2nccs2)cc1 | inactive | 
C[C@H](CCC(=O)NCC(=O)O)[C@H]1CC[C@H]2[C@@H]3[C@H](O)C[C@@H]4C[C@H](O)CC[C@]4(C)[C@H]3C[C@H](O)[C@]12C | inactive | 
BrC/C=C/CBr | inactive | 
Cc1nc(C)nc(N2C[C@@H](C)N(c3ccnc([C@@H](C)O)n3)[C@@H](C)C2)n1 | inactive | 
Nc1cc(S(=O)(=O)O)ccc1S(=O)(=O)O | inactive | 
CCC(=O)c1ccc(O)cc1 | inactive | 
CCOC(=O)CC(CC(=O)OCC)(OC(C)=O)C(=O)OCC | inactive | 
CCCCCCCCCCCCCCCC(=O)NCCO | inactive | 
NS(=O)(=O)c1ccccc1OC(F)(F)F | inactive | 
NS(=O)(=O)c1ccc(Cl)c(S(N)(=O)=O)c1 | inactive | 
CO[Si](CCCS)(OC)OC | inactive | 
COC(/C=C(\C)CCC=C(C)C)OC | inactive | 
O=c1cc(O)c(Cl)c[nH]1 | inactive | 
CCN(CCC#N)c1ccccc1 | inactive | 
CCCCCCCC[Si](OCC)(OCC)OCC | inactive | 
CC(=O)Nc1ncc([N+](=O)[O-])s1 | inactive | 
C=CCCCCCCCCCCC |  | 9.33% [at 8.36 µM] (inactive)
CN(C1CCCCC1)S(=O)(=O)c1ccccc1N | inactive | 
CCCCCCCCCCC | inactive | 
COC(=O)CCC(=O)O | inactive | 
Cc1oc(=O)oc1CN1CCN(c2cc3c(cc2F)c(=O)c(C(=O)O)c2n3C(C)S2)CC1 (stereo unspecified) | inactive | 
CC1CCC(C(C)(C)S)C(=O)C1 (stereo unspecified) | inactive | 
CCCCCCCCCOCC1CO1 (stereo unspecified) | inactive | 
C1=CCC(c2ccccc2)CC1 (stereo unspecified) | inactive | 
CC(C)CCCC(C)CC=O (stereo unspecified) | inactive | 
C=CCOCC(O)CCl (stereo unspecified) | inactive | 
CCCCCC(=O)OCC | inactive | 
CCCCCCCCCCCCC | inactive | 
Cc1cccc(C(=O)O)c1[N+](=O)[O-] | inactive | 
C=C(C)C(=O)OC1CC(C)CC(C)(C)C1 (stereo unspecified) | inactive | 

Test: qHTS assay for small molecule activators of the heat shock response signaling pathway - cell viability counter screen (AID 743209); further: nearly all actives have a fitted effect of over 50% in size
Conditions: HSE-bla HeLa viability, CellTiter-Glo luminescence, 5 h; series mostly up to 62.6 µM
Procedure, shortened: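 First, HSE-bla HeLa cells were seeded at 1500 cells/well and kept overnight at 37 C. Next, compounds were pinned in and incubated 5 h. After the FRET substrate step, CellTiter-Glo was added and luminescence read 30 min later.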

Compound | outcome | activity change, negative = cytotoxicity
O=C(O)c1ccccc1C(=O)Nc1ccc(S(=O)(=O)Nc2nccs2)cc1 | inactive | 
C[C@H](CCC(=O)NCC(=O)O)[C@H]1CC[C@H]2[C@@H]3[C@H](O)C[C@@H]4C[C@H](O)CC[C@]4(C)[C@H]3C[C@H](O)[C@]12C | inactive | 
BrC/C=C/CBr | inactive | 
Cc1nc(C)nc(N2C[C@@H](C)N(c3ccnc([C@@H](C)O)n3)[C@@H](C)C2)n1 | inactive | 
Nc1cc(S(=O)(=O)O)ccc1S(=O)(=O)O | inactive | 
CCC(=O)c1ccc(O)cc1 | inactive | 
CCOC(=O)CC(CC(=O)OCC)(OC(C)=O)C(=O)OCC | inactive | 
CCCCCCCCCCCCCCCC(=O)NCCO | inactive | 
NS(=O)(=O)c1ccccc1OC(F)(F)F | inactive | 
CC(C)COC(=O)CC(C(=O)OCC(C)C)S(=O)(=O)O (stereo unspecified) | inactive | 
NS(=O)(=O)c1ccc(Cl)c(S(N)(=O)=O)c1 | inactive | 
CO[Si](CCCS)(OC)OC | inactive | 
CCN(CCC#N)c1ccccc1 | inactive | 
CCCCCCCC[Si](OCC)(OCC)OCC | inactive | 
Nc1ccc(S(=O)(=O)NC(=O)c2ccccc2)cc1 | inactive | 
CCC(=O)OCCC(C)CCC=C(C)C (stereo unspecified) | inactive | 
C=CCCCCCCCCCCC |  | -3.82% [at 5.95 µM] (inactive)

Compound | outcome | activity change, negative = cytotoxicity
CN(C1CCCCC1)S(=O)(=O)c1ccccc1N | inactive | 
NCCc1ccn[nH]1 | inactive | 
CCCCCCCCCCC | inactive | 
COC(=O)CCC(=O)O | inactive | 
Cc1oc(=O)oc1CN1CCN(c2cc3c(cc2F)c(=O)c(C(=O)O)c2n3C(C)S2)CC1 (stereo unspecified) | inactive | 
CC1CCC(C(C)(C)S)C(=O)C1 (stereo unspecified) | inactive | 
CCCCCCCCCOCC1CO1 (stereo unspecified) | inactive | 
C1=CCC(c2ccccc2)CC1 (stereo unspecified) | inactive | 
CC(C)CCCC(C)CC=O (stereo unspecified) | inactive | 
Oc1ccccc1Cc1ccccc1O | inactive | 
C=COCCOCCOC=C | inactive | 
C=CCOCC(O)CCl (stereo unspecified) | inactive | 
CCCCCC(=O)OCC | inactive | 
Cc1cccc(C(=O)O)c1[N+](=O)[O-] | inactive | 
C=C(C)C(=O)OC1CC(C)CC(C)(C)C1 (stereo unspecified) | inactive | 
CCCOCCOCCOCCO | inactive | 

Test: qHTS assay for small molecule activators of the heat shock response signaling pathway (AID 743210; active means well fitted activation curve with a large enough effect in the signal ratio in the repeat runs, with a control signal flat, not every such curve was filed as active; the % refers to the signal ratio;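 further: HeLa cells with beta-lactamase reporter driven by heat shock elements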)
Conditions: HeLa HSE-bla reporter, beta-lactamase ratio, 5 h; series mostly up to 62.6 µM
Procedure, shortened: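 In HSE-bla HeLa cells, 5 h compound incubation (37 C) precedes addition of LiveBLAzer B/G substrate; after 2.5 h at room temperature, fluorescence intensity indicates reporter induction.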

Compound | outcome
O=C(O)c1ccccc1C(=O)Nc1ccc(S(=O)(=O)Nc2nccs2)cc1 | inactive
Cc1nc(C)nc(N2C[C@@H](C)N(c3ccnc([C@@H](C)O)n3)[C@@H](C)C2)n1 | inactive
Nc1cc(S(=O)(=O)O)ccc1S(=O)(=O)O | inactive
CCC(=O)c1ccc(O)cc1 | inactive
CCOC(=O)CC(CC(=O)OCC)(OC(C)=O)C(=O)OCC | inactive
CCCCCCCCCCCCCCCC(=O)NCCO | inactive
NS(=O)(=O)c1ccccc1OC(F)(F)F | inactive
CC(C)COC(=O)CC(C(=O)OCC(C)C)S(=O)(=O)O (stereo unspecified) | inactive
NS(=O)(=O)c1ccc(Cl)c(S(N)(=O)=O)c1 | inactive
CO[Si](CCCS)(OC)OC | inactive
COC(/C=C(\C)CCC=C(C)C)OC | inactive
O=c1cc(O)c(Cl)c[nH]1 | inactive
CCN(CCC#N)c1ccccc1 | inactive
CCCCCCCC[Si](OCC)(OCC)OCC | inactive
Nc1ccc(S(=O)(=O)NC(=O)c2ccccc2)cc1 | inactive
CC(=O)Nc1ncc([N+](=O)[O-])s1 | inactive
CCC(=O)OCCC(C)CCC=C(C)C (stereo unspecified) | inactive
CN(C1CCCCC1)S(=O)(=O)c1ccccc1N | inactive
CCCCCCCCCCC | inactive
COC(=O)CCC(=O)O | inactive
Cc1oc(=O)oc1CN1CCN(c2cc3c(cc2F)c(=O)c(C(=O)O)c2n3C(C)S2)CC1 (stereo unspecified) | inactive
C1=CCC(c2ccccc2)CC1 (stereo unspecified) | inactive
CC(C)CCCC(C)CC=O (stereo unspecified) | inactive
C=COCCOCCOC=C | inactive
C=CCOCC(O)CCl (stereo unspecified) | inactive
CCCCCC(=O)OCC | inactive
CCCCCCCCCCCCC | inactive
CCCOCCOCCOCCO | inactive
